Assay results as given in PubChem BioAssay (NCATS).
A number with no mark means an inactive call. Results filed as inconclusive are left out. Calls of active or inactive are those of the source. Unless noted, the call rests on the fitted dose curve; in most records, active means well fitted curve in either direction with a large enough effect (not every such curve was filed as active); inconclusive means small, poorly fitted or top-dose-only effect, or another doubt; inactive means flat fitted curve, though single readings scatter.

Legend:
[1] = molecular target: Lysosomal acid glucosylceramidase (Homo sapiens) (UniProt P04062); experiment: Glucocerebrosidase-p2 (AID 348; in the data active means potency below about 10 µM; further: potency means the concentration at half of the fitted maximal effect); details: purified GBA, blue fluorogenic substrate, 40 min
Method in brief: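 Compounds titrated from 0.6 nM upwards against 0.2 nM enzyme in pH 5.9 citric acid/KH2PO4, taurocholate, tween-20; blue fluorogenic substrate 80 uM, 40 min room temperature, stopped and read Ex 365/Em 440 for AC50.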

[2] = AP1 Signaling Pathway (AID 357); details: ME-180 AP-1-bla reporter, EGF-induced, beta-lactamase ratio, 5 h; at 7.69 µM (top of the series) unless noted;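 further: ME-180 reporter cells stimulated with EGF at its EC50 level; on the % scale 0 is the no-effect control and ±100 the full control effect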
Method in brief: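 AP-1-bla ME-180 cells, Opti-MEM + 0.5% dialyzed FBS, plated overnight 37 °C. Cpd titration + EC50 EGF, 5 h 37 °C. CCF4 2.5 h RT; ex 405, em 460/530 ratio → %activity, AC50.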

[3] = molecular target: Cytochrome P450 1A2 (Homo sapiens) (UniProt P05177); experiment: p450-cyp1a2 (AID 410; calls by dose curve; further: potency means the concentration at half of the fitted maximal effect;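 on activity change, negative = inhibition: -100% = full effect of reference inhibitor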); details: recombinant CYP1A2, luciferin-ME demethylation, luminescence; series mostly up to 57 µM
Method in brief: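 Inhibition was calculated relative to 57 uM furafylline (full inhibition). The reaction used human CYP1A2 at 20nM with Luciferin-ME at its Km, 100uM, driven by an NADPH-regenerating system for 60 min at room temperature.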

[4] = NFAT Signaling Pathway (AID 444); details: Jurkat NFAT-bla M1, carbachol, beta-lactamase ratio, 5 h; at 7.69 µM (top of the series) unless noted;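 further: carbachol stimulus at about its EC50 of 1 µM final; on the % scale 0 is the no-effect control and ±100 the full control effect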
Method in brief: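 Read-out: CCF4 FRET ratio (460 nm/530 nm) after 1 h RT dye loading, used for %activity and AC50 from titration series. Cells: Jurkat NFAT-β-lactamase/M1 line, treated with compound plus 1 uM carbachol for 5 h, 37 °C.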

[5] = Stat Signaling Pathway (AID 446); details: ME-180 SIE beta-lactamase reporter, IL-6 stimulated, 5 h; at 7.69 µM (top of the series) unless noted;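 further: ME-180 cervical cancer cells given 40 pM IL-6 alongside compound; SIE-controlled beta-lactamase reporter measured as 460/530 nm FRET emission ratio; on the % scale 0 is the no-effect control and ±100 the full control effect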
Method in brief: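 Reporter line: ME-180 cervical carcinoma, SIE-beta-lactamase. Treatment: compound with 40 pM IL-6, 5 hrs, 37 C, in low-serum OPTI-MEM with 10 mM HEPES pH 7.3. Detection: 460/530 nm fluorescence.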

[6] = molecular target: Glucocorticoid receptor (Homo sapiens) (UniProt P04150); experiment: GR-EFC Redistribution (AID 451; calls by dose curve; further: potency means the concentration at half of the fitted maximal effect); details: CHO-K1 GR-EFC translocation, beta-gal luminescence, 2 h
Method in brief: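 Translocation of GR-ED fusion to nuclear EA restores b-gal, read by luminescence after 1 h room-temperature detection. Engineered CHO-K1 biosensor cells, 1,000/well, exposed 2 h at 37 C to titrations up to 46 uM final.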

[7] = molecular target: Mitogen-activated protein kinase 10 (Mus musculus) (UniProt Q61831); experiment: JNK3 AlphaScreen Assay (AID 530); details: JNK3 lysate, c-Jun phosphorylation; series mostly up to 57.1 µM;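 further: kinase came from lysate of stimulated human HepG2 cells; signal reports phosphorylation of biotinylated GST-cJun 1-79 at Ser73 with 10 µM ATP; on the % scale 0 is the no-effect control and ±100 the full control effect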
Method in brief: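 Room-temperature AlphaScreen kinase assay; pre-activated HepG2 lysate as JNK3 source, biotin-GST-cJun(1-79) substrate, 10 uM ATP, compound 15 min preincubation.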

[8] = molecular target: 3',5'-cyclic-AMP phosphodiesterase 4B (Homo sapiens) (UniProt Q07343); experiment: qHTS Assay for Inhibitors of PDE-IV (AID 607; active means well fitted activation curve with a large enough effect in the main read-out, with a control signal flat, not every such curve was filed as active; further: % of control where 0% means no effect); details: HEK293 ACTOne CNG channel cells, membrane potential fluorescence; series mostly up to 22.9 µM
Method in brief: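 Cell-based read-out of cAMP via a modified cyclic nucleotide-gated channel and membrane potential dye (535/590 nm) in HEK293 cells expressing PDE4 endogenously. Compounds tested up to 22.9 uM final; 100 uM RO 20-1724 reference.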

[9] = Primary qHTS for small molecule stabilizers of the endoplasmic reticulum resident proteome: Secreted ER Calcium Modulated Protein (SERCaMP) assay (AID 1508630; active means well fitted curve in the direction sought with a large enough effect; an effect the other way counts as inactive or inconclusive; further: on the % scale 0 is the no-effect control and ±100 the full control effect); details: SH-SY5Y GLuc-SERCaMP (Gaussia luciferase released on ER calcium loss) secretion, thapsigargin, luminescence; series mostly up to 38.4 µM
Method in brief: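 GLuc-SERCaMP-expressing SH-SY5Y cells, pretreated 16 h with compound, are challenged with thapsigargin to empty ER calcium stores; after 4 h, coelenterazine is added directly to the medium and luminescence is imaged.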

[10] = molecular target: Cytochrome P450 3A4 (Homo sapiens) (UniProt P08684); experiment: qHTS Assay for Activators of Cytochrome P450 3A4 (AID 885; active means well fitted curve in the direction sought with a large enough effect; an effect the other way counts as inactive or inconclusive; further: nearly all actives have a fitted effect of over 65% in size); details: recombinant CYP3A4, Luciferin-PPXE luminescence, 60 min; series mostly up to 57.1 µM
Method in brief: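 Signal was normalized against complete inhibition by 57 uM ketoconazole. The reaction used 20nM CYP3A4 with 25uM Luciferin-PPXE, 10-min compound preincubation and a 60-min NADPH-supported step at RT.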

[11] = Confirmation and Secondary Assay for Modulators of Hemoglobin Beta Chain Splicing at IVS2 654 locus (AID 910; active means well fitted curve in the direction sought with a large enough effect; an effect the other way counts as inactive or inconclusive;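 further: HeLa cells stably carrying EGFP split by mutant beta-globin IVS2-654 intron; per-well total GFP intensity by laser scanning cytometry after 2-day treatment; % of control where 0% means no effect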); details: HeLa EGFP-654 splicing reporter, GFP fluorescence, 48 h; series mostly up to 38.3 µM
Method in brief: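 Readout: per-well total peak green fluorescence (488 nm ex, 500–520 nm em) from objects 5–250 µm, reflecting correct splicing of an EGFP-654 reporter. Compounds were applied for 2 days at 37 °C to overnight-plated HeLa EGFP-654 cells; controls were DMSO and 500 nM IVS2-654 PNA.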

[12] = qHTS Assay for Identification of Small Molecule Agonists for Hypoxia Response Element Signaling Pathway (AID 914; active means well fitted activation curve with a large enough effect in the signal ratio, with a control signal flat, not every such curve was filed as active; the % refers to the signal ratio; further: % of control where 0% means no effect); details: ME-180 (cervical carcinoma) HRE-bla reporter, beta-lactamase ratio, CoCl2, 17 h; activation: active compounds read high
Method in brief: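 AC50 values come from titration-series %Activity, taken as the 460/530nm ratio of CCF4 fluorescence (excitation 405nm). CellSensor HRE-bla ME-180 cells were treated 17 hours at 37 C with compound plus an EC50 level of CoCl2.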

[13] = Confirmation and Secondary Assay for Modulators of Hemoglobin Beta Chain Splicing at IVS2 705 locus (AID 930; active means well fitted curve in the direction sought with a large enough effect; an effect the other way counts as inactive or inconclusive;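 further: HeLa cells stably expressing the EGFP-705 splicing reporter; % of control where 0% means no effect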); details: HeLa EGFP-705 splicing reporter, GFP fluorescence, 48 h; series mostly up to 38.3 µM
Method in brief: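 Restored EGFP fluorescence after 2-day compound exposure reports splicing correction in IVS2-705 EGFP reporter HeLa cells; positive control was 500 nM splice-blocking PNA oligo. Signal measured as well total peak GFP intensity (488 nm excitation).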

[14] = molecular target: Ubiquitin carboxyl-terminal hydrolase 1 (Homo sapiens) (UniProt O94782); experiment: Inhibitors of USP1/UAF1: Pilot qHTS (AID 504865; active means well fitted curve in the direction sought with a large enough effect; an effect the other way counts as inactive or inconclusive;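 further: rhodamine fluorescence freed from ubiquitin-rhodamine substrate followed over time; top concentration of the series differs between compounds; on the % scale 0 is the no-effect control and ±100 the full control effect; nearly all actives have a fitted effect of over 35% in size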); details: purified USP1/UAF1, Ub-rhodamine cleavage fluorescence; series mostly up to 54.9 µM
Method in brief: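 USP1/UAF1 complex (1nM) preincubated with compound 15 min at room temperature, then Ub-Rho substrate (150nM final) added. Fluorescence read kinetically at 480/540 nm, 6 reads every 60 seconds. Buffer: 50mM HEPES pH 7.8, 0.5mM EDTA, 0.1 mg/ml BSA, 1mM TCEP, 0.01% Tween-20.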

[15] = molecular target: Glucocorticoid receptor (Homo sapiens) (UniProt P04150); experiment: GR-GFP Redistribution (AID 450;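 active means compounds whose dose series gives a full or clear partial fitted curve of increased nuclear translocation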; further: potency means the concentration at half of the fitted maximal effect); details: U2OS GR-GFP nuclear translocation, laser cytometry, 2 h
[16] = molecular target: Cytochrome P450 3A4 (Homo sapiens) (UniProt P08684); experiment: qHTS Assay for Inhibitors and Substrates of Cytochrome P450 3A4 (AID 884; active means well fitted curve in the direction sought with a large enough effect; an effect the other way counts as inactive or inconclusive; further: potency means the concentration at half of the fitted maximal effect; nearly all actives have a fitted effect of over 50% in size); details: recombinant CYP3A4, Luciferin-PPXE luminescence; series mostly up to 57.1 µM
Method in brief: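 20 nM human CYP3A4 with 25 uM Luciferin-PPXE (at KM) in 200 mM KPO4, preincubated 10 min with compound; NADPH regeneration started a 60 min RT reaction. Luciferin detected by luminescence, normalized to 57 uM ketoconazole as full inhibition.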

Chain of 3',5'-cyclic-AMP phosphodiesterase 4B (Homo sapiens) (Q07343 whole entry, looked up): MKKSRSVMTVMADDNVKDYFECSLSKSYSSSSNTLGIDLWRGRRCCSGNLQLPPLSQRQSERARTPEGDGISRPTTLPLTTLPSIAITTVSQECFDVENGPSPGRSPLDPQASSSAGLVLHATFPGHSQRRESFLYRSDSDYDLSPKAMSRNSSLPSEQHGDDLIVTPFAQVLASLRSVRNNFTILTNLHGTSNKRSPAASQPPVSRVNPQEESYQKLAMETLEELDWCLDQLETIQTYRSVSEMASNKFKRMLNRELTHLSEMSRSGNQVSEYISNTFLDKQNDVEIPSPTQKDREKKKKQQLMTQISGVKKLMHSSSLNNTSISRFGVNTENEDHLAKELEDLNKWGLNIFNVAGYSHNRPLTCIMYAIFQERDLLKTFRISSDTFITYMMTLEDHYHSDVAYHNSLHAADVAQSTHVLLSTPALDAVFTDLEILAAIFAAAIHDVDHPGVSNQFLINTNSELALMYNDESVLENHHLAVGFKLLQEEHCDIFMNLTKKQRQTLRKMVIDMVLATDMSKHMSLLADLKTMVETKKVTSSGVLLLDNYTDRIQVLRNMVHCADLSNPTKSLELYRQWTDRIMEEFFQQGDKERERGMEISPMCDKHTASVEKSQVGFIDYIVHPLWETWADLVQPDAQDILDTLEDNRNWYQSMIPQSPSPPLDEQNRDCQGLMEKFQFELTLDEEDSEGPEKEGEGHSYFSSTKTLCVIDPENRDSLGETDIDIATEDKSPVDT
Chain of Cytochrome P450 3A4 (Homo sapiens) (P08684 whole entry, looked up): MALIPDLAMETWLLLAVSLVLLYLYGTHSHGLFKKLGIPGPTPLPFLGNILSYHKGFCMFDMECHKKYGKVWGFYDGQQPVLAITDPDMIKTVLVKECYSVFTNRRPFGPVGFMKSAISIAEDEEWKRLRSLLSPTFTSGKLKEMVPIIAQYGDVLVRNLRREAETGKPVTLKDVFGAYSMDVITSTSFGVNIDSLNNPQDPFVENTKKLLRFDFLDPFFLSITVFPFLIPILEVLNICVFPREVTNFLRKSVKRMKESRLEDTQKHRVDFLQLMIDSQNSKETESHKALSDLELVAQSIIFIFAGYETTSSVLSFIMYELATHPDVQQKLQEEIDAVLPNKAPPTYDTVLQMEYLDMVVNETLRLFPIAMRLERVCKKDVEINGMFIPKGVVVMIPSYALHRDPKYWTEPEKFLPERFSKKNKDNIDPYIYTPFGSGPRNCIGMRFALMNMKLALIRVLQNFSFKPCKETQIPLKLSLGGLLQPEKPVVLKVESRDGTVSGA
Chain of Glucocorticoid receptor (Homo sapiens) (P04150 whole entry, looked up, the tested form may be a part): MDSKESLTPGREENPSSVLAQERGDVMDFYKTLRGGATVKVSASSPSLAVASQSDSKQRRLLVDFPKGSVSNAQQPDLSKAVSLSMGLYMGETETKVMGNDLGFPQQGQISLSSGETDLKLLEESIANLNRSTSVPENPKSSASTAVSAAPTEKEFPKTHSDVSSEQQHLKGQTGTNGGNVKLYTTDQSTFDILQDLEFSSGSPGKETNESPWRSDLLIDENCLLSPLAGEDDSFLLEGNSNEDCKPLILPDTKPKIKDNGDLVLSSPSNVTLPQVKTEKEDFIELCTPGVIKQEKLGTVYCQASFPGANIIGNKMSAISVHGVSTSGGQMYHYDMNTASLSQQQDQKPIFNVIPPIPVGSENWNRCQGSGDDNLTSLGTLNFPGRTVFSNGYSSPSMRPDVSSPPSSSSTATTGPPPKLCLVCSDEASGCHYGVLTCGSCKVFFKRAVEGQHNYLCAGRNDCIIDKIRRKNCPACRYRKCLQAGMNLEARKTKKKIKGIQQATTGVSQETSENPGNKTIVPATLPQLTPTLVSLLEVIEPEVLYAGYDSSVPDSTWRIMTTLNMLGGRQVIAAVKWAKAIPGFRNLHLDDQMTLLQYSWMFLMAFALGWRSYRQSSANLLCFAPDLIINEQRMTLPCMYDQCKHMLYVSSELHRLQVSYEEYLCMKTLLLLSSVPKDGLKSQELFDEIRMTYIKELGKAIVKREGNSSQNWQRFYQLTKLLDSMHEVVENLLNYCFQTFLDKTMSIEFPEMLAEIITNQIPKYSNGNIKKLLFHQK
Chain of Cytochrome P450 1A2 (Homo sapiens) (P05177 whole entry, looked up): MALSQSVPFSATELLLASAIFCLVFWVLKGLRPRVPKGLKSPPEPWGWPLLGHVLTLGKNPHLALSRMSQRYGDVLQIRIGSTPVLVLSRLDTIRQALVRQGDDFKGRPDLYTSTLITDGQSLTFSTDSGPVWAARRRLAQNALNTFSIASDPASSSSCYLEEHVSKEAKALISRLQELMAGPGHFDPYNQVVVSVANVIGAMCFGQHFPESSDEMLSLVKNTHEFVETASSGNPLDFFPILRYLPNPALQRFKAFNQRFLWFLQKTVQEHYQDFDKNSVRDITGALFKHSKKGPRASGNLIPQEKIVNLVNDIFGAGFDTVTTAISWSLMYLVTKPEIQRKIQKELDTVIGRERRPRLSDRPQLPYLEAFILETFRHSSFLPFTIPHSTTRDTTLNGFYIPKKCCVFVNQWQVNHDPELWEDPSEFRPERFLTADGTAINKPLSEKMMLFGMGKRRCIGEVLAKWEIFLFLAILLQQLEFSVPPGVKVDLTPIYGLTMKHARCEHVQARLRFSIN
Chain of Lysosomal acid glucosylceramidase (Homo sapiens) (P04062 whole entry, looked up): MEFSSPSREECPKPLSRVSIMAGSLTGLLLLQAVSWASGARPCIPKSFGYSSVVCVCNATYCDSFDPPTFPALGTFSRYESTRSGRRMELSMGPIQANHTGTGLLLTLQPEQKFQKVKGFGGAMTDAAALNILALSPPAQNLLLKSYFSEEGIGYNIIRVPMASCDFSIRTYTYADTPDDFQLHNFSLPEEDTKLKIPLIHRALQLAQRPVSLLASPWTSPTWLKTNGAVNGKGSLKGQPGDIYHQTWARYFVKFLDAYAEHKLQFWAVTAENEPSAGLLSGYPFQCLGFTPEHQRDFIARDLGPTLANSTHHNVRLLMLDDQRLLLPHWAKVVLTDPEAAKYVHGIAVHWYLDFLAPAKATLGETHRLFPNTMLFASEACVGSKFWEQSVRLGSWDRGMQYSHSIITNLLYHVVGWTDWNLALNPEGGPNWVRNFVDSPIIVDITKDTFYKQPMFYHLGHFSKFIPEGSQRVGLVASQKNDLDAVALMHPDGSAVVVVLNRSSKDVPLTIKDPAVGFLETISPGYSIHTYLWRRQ
Chain of Ubiquitin carboxyl-terminal hydrolase 1 (Homo sapiens) (O94782 whole entry, looked up): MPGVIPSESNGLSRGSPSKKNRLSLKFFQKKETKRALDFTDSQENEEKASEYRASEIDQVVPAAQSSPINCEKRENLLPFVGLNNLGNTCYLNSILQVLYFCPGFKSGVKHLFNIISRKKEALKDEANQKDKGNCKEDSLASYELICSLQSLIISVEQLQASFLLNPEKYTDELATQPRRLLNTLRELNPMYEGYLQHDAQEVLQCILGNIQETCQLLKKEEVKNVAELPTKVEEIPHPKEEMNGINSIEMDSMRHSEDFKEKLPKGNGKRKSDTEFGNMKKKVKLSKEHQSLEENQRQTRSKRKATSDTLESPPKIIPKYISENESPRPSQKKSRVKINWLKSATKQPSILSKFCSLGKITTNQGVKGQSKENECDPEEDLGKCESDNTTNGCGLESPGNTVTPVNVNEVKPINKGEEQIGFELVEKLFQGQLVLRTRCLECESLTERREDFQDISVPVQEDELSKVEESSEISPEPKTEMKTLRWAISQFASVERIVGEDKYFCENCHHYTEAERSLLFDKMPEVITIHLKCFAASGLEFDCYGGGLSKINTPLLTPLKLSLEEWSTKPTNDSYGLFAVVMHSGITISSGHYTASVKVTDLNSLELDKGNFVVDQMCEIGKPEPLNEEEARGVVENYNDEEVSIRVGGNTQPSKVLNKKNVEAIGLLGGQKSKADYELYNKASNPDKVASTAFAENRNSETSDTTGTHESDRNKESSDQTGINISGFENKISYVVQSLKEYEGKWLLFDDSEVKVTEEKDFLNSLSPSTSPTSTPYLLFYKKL

CC(=O)N1CCC2(CCCN(c3ncccn3)C2)CC1
Potency [1]: > 11.4 µM
activity change, negative = inhibition [2]: -18.1%
Potency [3]: inactive
activity change, negative = inhibition [4]: 4.89%
activity, negative = inhibition [5]: -2.74%
Potency [6]: > 46 µM
Potency [7]: inactive
Potency [8]: inactive
outcome [9]: inactive

Cc1ccccc1-c1nccc(-n2ccnc2)n1
Potency [1]: > 11.4 µM
activity change, negative = inhibition [2]: 5.77%
Potency [3]: 0.0794 µM (active)
activity change, negative = inhibition [4]: -8.66%
activity, negative = inhibition [5]: 12.8%
Potency [6]: > 46 µM
Potency [7]: inactive
Potency [8]: inactive
Potency [10]: inactive
Potency [11]: inactive
activation [12]: -1.43%
outcome [13]: inactive
Potency [14]: inactive
outcome [9]: inactive

COCCn1c(=O)c(-c2cn(C)c3ccccc23)nc2cncnc21
Potency [1]: > 11.4 µM
activity change, negative = inhibition [2]: 1.74%
Potency [3]: 0.398 µM (active)
activity change, negative = inhibition [4]: -1.67%
activity, negative = inhibition [5]: -9.49%
Potency [15]: > 9.22 µM
Potency [6]: > 46 µM
Potency [7]: inactive
Potency [16]: 3.16 µM (active)
outcome [9]: inactive

COc1ccccc1-c1nc(N(C)Cc2ccco2)c2ccccc2n1
Potency [1]: > 11.4 µM
activity change, negative = inhibition [2]: 27.9%
Potency [3]: 0.501 µM (active)
activity change, negative = inhibition [4]: -21.3%
activity, negative = inhibition [5]: 8.04%
Potency [15]: > 46 µM
Potency [6]: > 46 µM
Potency [7]: inactive
Potency [16]: 7.94 µM (active)
Potency [10]: inactive
outcome [9]: inactive

COC(=O)N1CCC2(CC1)CN(C(=O)Nc1cccc(F)c1)C2
Potency [1]: > 11.4 µM
activity change, negative = inhibition [2]: -2.84%
Potency [3]: inactive
activity change, negative = inhibition [4]: 0.322%
activity, negative = inhibition [5]: -2.22%
Potency [6]: > 46 µM
Potency [7]: inactive
Potency [8]: inactive
outcome [9]: inactive

COc1cccc(Cn2c(=O)c(-c3ccccc3)nc3cnc(N(C)C)nc32)c1
Potency [1]: > 11.4 µM
activity change, negative = inhibition [2]: 8.64%
Potency [3]: 10 µM (active)
activity change, negative = inhibition [4]: -16.4%
activity, negative = inhibition [5]: 11.4%
Potency [15]: > 9.22 µM
Potency [6]: > 46 µM
Potency [10]: inactive
outcome [9]: inactive

COC(=O)N1CCC2(CCCN(C(=O)Nc3ccccc3)C2)CC1
Potency [1]: > 11.4 µM
activity change, negative = inhibition [2]: -8.56%
Potency [3]: inactive
activity change, negative = inhibition [4]: 8.44%
activity, negative = inhibition [5]: -0.296%
Potency [6]: > 46 µM
Potency [7]: inactive
Potency [8]: inactive
outcome [9]: inactive

O=c1c(CCc2ccccc2)nc2cncnc2n1-c1ccccc1
Potency [1]: > 11.4 µM
activity change, negative = inhibition [2]: -24.4%
Potency [3]: 15.8 µM (active)
activity change, negative = inhibition [4]: -14%
activity, negative = inhibition [5]: -17.6%
Potency [15]: > 9.22 µM
Potency [6]: > 46 µM
Potency [7]: inactive
Potency [10]: inactive
outcome [9]: inactive
